# Screens deposited in PubChem by National Center for Advancing Translational Sciences (NCATS).
# TGFb SMAD3 inh – TGF-b pathway inhibition; HepG2 CAGA-GFP TGF-b/SMAD3 reporter, GFP fluorescence, 18 h; TGF-beta stimulated, 500 pg/mL final; Potency, µM (top dose mostly 46.1 µM), without a hit: at the top dose activity, negative = inhibition, usual class: inhibitors; 410,000 compounds, 1.2% hits; AID 588855; note: potency is the fitted concentration of half-maximal effect; % is set by controls: 0 for no effect and ±100 for the full control effect; nearly all actives have a fitted effect of over 65% in size
#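 Smad-responsive CAGA-GFP expression was quantified in HEPG2 cells exposed to compounds and 500 pg/mL final TGF-beta for 18 h at 37 degrees C; unstimulated wells defined full inhibition.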
# S2 tox – reduces viability in counter-screen for ATXN expression inhibitors. S2 cells (HEK-293 line with an ATXN2-luciferase reporter) viability, CellTiter-Fluor protease fluorescence, 24 h. 400,000 compounds, 0.49% hits. Potency, µM (highest dose often 56.7 µM), actives largely listed as cytotoxic. AID 651635; note: potency is the fitted concentration of half-maximal effect; nearly all actives have a fitted effect of over 40% in size
# D3 ag – activates the human D3 dopamine receptor | D3R DiscoveRx beta-arrestin cells, luminescence, 90 min | max activation, % | 410,000 compounds, 0.58% hits; in the data active = max activation above about 30%; note: 0% is about no effect
# Target sequence (P35462 whole entry, looked up): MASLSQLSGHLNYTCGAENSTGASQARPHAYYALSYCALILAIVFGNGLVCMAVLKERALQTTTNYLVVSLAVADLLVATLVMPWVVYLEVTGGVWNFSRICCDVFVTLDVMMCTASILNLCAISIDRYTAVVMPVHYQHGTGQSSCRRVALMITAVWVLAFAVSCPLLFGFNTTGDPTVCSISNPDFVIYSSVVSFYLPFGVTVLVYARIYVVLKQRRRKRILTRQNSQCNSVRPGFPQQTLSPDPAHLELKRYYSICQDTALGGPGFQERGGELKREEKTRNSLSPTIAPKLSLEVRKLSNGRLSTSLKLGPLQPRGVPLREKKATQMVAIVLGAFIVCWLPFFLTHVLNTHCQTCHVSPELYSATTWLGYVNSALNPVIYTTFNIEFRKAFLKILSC
#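 Agonist-mode cell screen: cells plated at 1500/well and incubated overnight at 37 °C, then exposed to library compounds for 90 min at 37 °C. Detection reagent was added for 30–60 min at room temperature, and luminescence was read.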
# D3 antag – antagonists of human D3 dopamine receptor | P35462 | D3R cells, DiscoveRx beta-arrestin luminescence, antagonist mode; hits give low values | max response, negative = inhibition, % | 360,000 compounds, 2.5% hits | AID 652054; in the data active = max response below about -50%; inconclusive = no clear call, values can overlap the other calls; note: % is set by controls: 0 for no effect and ±100 for the full control effect
#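 Cells plated overnight at 1500 cells/well, then exposed to library compounds with dopamine controls for 90 minutes at 37 degrees C. DiscoveRx reagent added for 30–60 minutes at room temperature; luminescence read, quantitative HTS format.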
# HepG2 viability – counter-screen for TGF-b inhibitors: cytotoxicity in HepG2 cells; Potency, µM (highest dose often 46.1 µM), for the others: at the top dose activity change, negative = cytotoxicity, hits mostly cytotoxic; AID 588856; 410,000 compounds, 0.76% hits; HepG2 CAGA-GFP viability, ATP luminescence, 18 h; note: potency is the fitted concentration of half-maximal effect
#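 HepG2 CAGA-GFP cells (1000/well, DMEM with 1% FBS) received compound, then TGF-beta at 500 pg/mL final, and were incubated 18 hours at 37 degrees C. Viability was read by CellTiter-Glo luminescence. Media-only wells were set as complete cell-killing and DMSO as no toxicity.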
# ATXN2 expr inh – inhibitors of ATXN2 expression | Potency, µM (titrated, usually from 57 µM), for inactives: at the highest dose activity change, negative = inhibition, hits mostly inhibitors | 360,000 compounds, 0.72% hits | HEK-293 ATXN2-luciferase reporter, luminescence, 24 h | AID 1745845; note: potency is the fitted concentration of half-maximal effect; % is set by controls: 0 for no effect and ±100 for the full control effect; nearly all actives have a fitted effect of over 55% in size
#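 qHTS (up to 57 uM final) was run with 24 h compound exposure of reporter cells at 37 °C. Each well was multiplexed: SteadyGlo luminescence measured ATXN2-luciferase expression after a fluorogenic Gly-Phe-AFC viability readout (25 uM final).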
# * = called active by the depositor; i = inactive; u = inconclusive; x = not tested or not shown; [ ] = another dose, or the depositor's remark. This is a sample that favours compounds with a hit; in the whole collection about 4.7% have one here. Unless noted, calls come from the whole dose curve; as a rule, active = well fitted curve in the direction sought with a large enough effect; inconclusive = small, poorly fitted or top-dose-only effect, or another doubt; inactive = no such curve, though single readings can be large; an effect the other way counts as inactive or inconclusive.
SMILES,TGFb SMAD3 inh,S2 tox,D3 ag,D3 antag,HepG2 viability,ATXN2 expr inh
Cc1ccc(C(=O)C(=O)O)cc1C,x,i,x,x,x,1.6%
CC(C)C[C@@H]1NC(=O)[C@H](CCCN)NC(=O)[C@H](C(C)C)NC(=O)[C@@H]2CCCN2C(=O)[C@@H](Cc2ccccc2)NC(=O)[C@H](CC(C)C)NC(=O)[C@H](CCCN)NC(=O)[C@H](C(C)C)NC(=O)[C@@H]2CCCN2C(=O)[C@@H](Cc2ccccc2)NC1=O,x,x,30.9*,x,x,x
C[C@H](NC(=O)c1nc[nH]c1C(=O)NC1CCN(C(=O)OC(C)(C)C)CC1)C(=O)OCc1ccccc1,-12.2%,u,33.6*,73.9,0.9%,-5.3%
O=[N+]([O-])c1cccc(/C=N/n2cnnc2)c1O,15.2%,u,-1.8,-55.0*,0.9%,7.6%
OC(c1cc(C(F)(F)F)nc2c(C(F)(F)F)cccc12)C1CCCCN1 (stereo unspecified),u,x,13.6,25.1,-96.9%,u
CC1(C(=O)NCCC(F)(F)F)Cc2c(-c3cccc(C(F)(F)F)c3)ccnc2O1 (stereo unspecified),-16.8%,u,2.5,6.1,-10.7%,-16.9%
CCOC(=O)c1c(C)[nH]c(C(=O)OCC(=O)Nc2sccc2C(N)=O)c1C,-12.9%,12.6µM*,28.2,141.4,-38.8%,u
Oc1[nH]c2ccc(Br)cc2c1N=NC(=S)N1CCOCC1,u,u,-7.0,-10.4,-30.3%,0.708µM*
CCOc1ccccc1-n1c(SCC(=O)Nc2ccc(CC)cc2)nc2n[nH]c(C)c2c1=N,u,20µM*,8.6,0.0,9.8%,u
CCS(=O)(=O)c1oc(-c2ccc(F)cc2)nc1S(=O)(=O)c1ccccc1,x,x,-24.0,x,2.51µM*,x
COc1ccc2c(CNCCc3cccs3)c(C(=O)O)n(Cc3ccccc3)c2c1,-26.9%,u,-5.2,x,-15.0%,-1.9%
Cc1ccnc2cc(Cl)c(Cl)cc12,-1.1%,x,x,x,-0.4%,x
Cc1c(NC(=O)Nc2cccc(C(F)(F)F)c2)sc2nc3n(c(=O)c12)CCC(C)CC3 (stereo unspecified),-15.2%,u,-3.3,x,1.5%,-1.2%
COC(=O)c1c(C)c(OC(=O)c2c(C)cc(O)c(C=O)c2O)cc(C)c1O,-19.4%,i,4.9,-8.2,1.3%,-3.9%
Cc1cccc(C(O)c2ncc(-c3ccc(Cl)cc3)[nH]2)c1C (stereo unspecified),u,22.4µM*,1.8,-9.9,-38.7%,-31.7%
Fc1cc(NCc2ccccc2)nc(NCc2ccccc2)n1,u,i,-4.3,-1.8,-26.9%,5.4%
COc1cccc(-c2nc(CS(=O)CC(=O)N3CCN(c4cccc(C(F)(F)F)c4)CC3)c(C)o2)c1 (stereo unspecified),15.8µM*,x,-12.9,x,-37.6%,x
O=C(N1CCN(CCO)CC1)N1c2ccccc2CCc2ccccc21,-7.0%,i,-5.6,-22.3,-13.6%,x
COC(=O)c1cc(=O)n(-c2ccccc2)c(=Nc2ccccc2)s1,17.8µM*,u,-7.3,-61.4*,-60.4%,u
OC(CNCc1ccccc1)Cn1ccc2ccccc21 (stereo unspecified),-22.6%,i,-10.4,-4.4,-42.8%,-11.3%
COc1ccccc1Cc1c(-c2ccco2)nc2c3ccccc3ccn12,x,i,-0.9,0.9,x,57.3%
CCOC(=O)c1c(NC(=O)/C=C/c2ccc(OCC)c(OC)c2)sc2c1CCC2,5.3%,i,-3.0,x,-2.9%,2.4%
Cc1cccc(Cn2cccc2CNS(=O)(=O)c2ccc(C)c(C)c2)c1,17.8µM*,i,1.4,x,-105.5%,u
CC(C)c1c(C(=O)NCC2(N3CCCCC3)CCCC2)cnn1-c1nccc(-c2ccco2)n1,x,i,x,x,x,x
COc1ccc(-c2nc3ccc(C)cn3c2CC(C)(C)C)cc1OC,u,x,-3.9,-1.1,-51.6%,28.2µM*
Cc1oc(-c2ccccc2NC(=O)c2cccnc2)nc1CNC(=O)C1CCCCCN1C (stereo unspecified),x,i,x,x,x,x
Cc1ccccc1-n1c(SCC(=O)Nc2ccccc2Cl)nc2n[nH]c(C)c2c1=N,-17.7%,i,4.7,32.5,-21.0%,-25.6%
